Screening results: PubChem BioAssay, National Center for Advancing Translational Sciences (NCATS)
NS1 function inh: qHTS Assay for Inhibitors of Influenza NS1 Protein Function; Potency, µM (titrated, usually from 46.1 µM); hit rate 0.4% among 270,000; AID 2326, 2010; calls by dose curve; note: actives are rising curves; nearly all actives have a fitted effect of over 50% in size
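In this qHTS, NS1 from influenza A is expressed in budding yeast, where it slows growth. Cells are switched from glucose to 2% galactose medium (pH 6.0, -URA), treated with compound, and growth recovery is read at OD600.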
AmpC no deterg: qHTS Inhibitors of AmpC Beta-Lactamase (assay without detergent) | P00811 | AmpC nitrocefin hydrolysis, absorbance 480 nm, 0.0001% Triton | Potency, µM (top dose mostly 57.1 µM), most hits filed as inhibitors | hit rate 0.52% among 330,000 | AID 485341, 2010; note: nearly all actives have a fitted effect of over 20% in size
Target sequence (P00811 whole entry, looked up): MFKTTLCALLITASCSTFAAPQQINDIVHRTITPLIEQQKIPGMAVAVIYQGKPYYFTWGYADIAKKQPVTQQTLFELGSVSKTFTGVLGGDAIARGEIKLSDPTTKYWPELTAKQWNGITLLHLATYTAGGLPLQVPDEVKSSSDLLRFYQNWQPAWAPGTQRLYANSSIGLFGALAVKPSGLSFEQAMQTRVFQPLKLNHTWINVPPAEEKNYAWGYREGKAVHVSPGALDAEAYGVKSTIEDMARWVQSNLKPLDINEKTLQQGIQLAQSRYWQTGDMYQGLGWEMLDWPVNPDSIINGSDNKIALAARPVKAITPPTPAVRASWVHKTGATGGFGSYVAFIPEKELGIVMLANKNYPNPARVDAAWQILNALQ
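20 mM phosphate pH 7.0 + 0.01% (detergent screen) or 0.0001% Triton X-100; 5.3 nM AmpC reagent; cpd preinc 15 min RT; nitrocefin (800 uM stock) to start; A480 q20 s × 4 min; Activity was normalised to no-enzyme and no-compound control wells.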
AmpC inh detg: qHTS Inhibitors of AmpC Beta-Lactamase (assay with detergent); AmpC hydrolysis of nitrocefin, absorbance 480 nm, 0.01% Triton; Potency, µM (top dose mostly 114 µM), usual class: inhibitors; hit rate 0.041% among 370,000; note: nearly all actives have a fitted effect of over 25% in size
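20 mM phosphate pH 7.0 + 0.01% (detergent screen) or 0.0001% Triton X-100; 5.3 nM AmpC reagent; cpd preinc 15 min RT; nitrocefin (800 uM stock) to start; A480 q20 s × 4 min; Activity was normalised to no-enzyme and no-compound control wells.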
CHX counter: Cycloheximide Counterscreen for Small Molecule Inhibitors of Shiga Toxin. cell reporter, cycloheximide protein synthesis inhibition counterscreen. max response, %. hit rate 12% among 300,000. AID 2314, 2010; in the data active = max response mostly above about 13%, no sharp cut-off; inactive = mostly below about 14%; note: read at 38.3 µM for the half of the compounds with a filed dose
Shiga inhibitor: A qHTS for Small Molecule Inhibitors of Shiga Toxin; Vero cells, Shiga toxin protein synthesis inhibition reporter; inhibition, % at 38.7 µM; hit rate 9.2% among 290,000; in the data active = inhibition mostly above about 28%, no sharp cut-off; inactive = mostly below about 43%
Numbers stand for hits; 0 = inactive; ? = inconclusive; - = no result given; + = active, no number; ! = not active in a repeat. Only a selection was taken, and hits are over-represented in it overall. Unless noted, calls come from the whole dose curve; as a rule, active = well fitted curve in the direction sought with a large enough effect; inconclusive = small, poorly fitted or top-dose-only effect, or another doubt; inactive = no such curve, though single readings can be large; an effect the other way counts as inactive or inconclusive.

SMILES | NS1 function inh | AmpC no deterg | AmpC inh detg | CHX counter | Shiga inhibitor
O=c1[nH]c(N/N=C\c2ccc(F)cc2)nc2ccccc12 | 0 | 0 | 0 | 34 | 80
COc1ccc(NC(=O)c2ccc(COCC(F)(F)C(F)F)cc2)cc1 | 0 | 0 | 0 | 53 | +
Cc1ccc2cc3cc(C(=O)N4CCN(c5cccc(C(F)(F)F)c5)CC4)sc3nc2c1 | - | - | 0 | - | -
COc1ccc(-c2nnn(Cc3ccccc3)n2)cc1OC | 0 | 0 | ? | 11 | -
O=C(Nc1ccccn1)c1ccc(S(=O)(=O)c2ccc(Cl)cc2)cc1 | 0 | 0 | 0 | 0 | 0
CCc1cccc(NC(=O)CCS(=O)(=O)c2ccc(Br)cc2)c1 | 0 | 0 | 0 | 0 | 0
Cc1ccc(CNC(=O)NC23CC4CC(CC(C4)C2)C3)cc1 | 0 | 0 | ? | 0 | 0
COc1ccc(C)cc1NC(=O)CC1NCCNC1=O (configuration not stated) | - | - | 0 | - | -
Cc1ccc(C(=O)Nc2ccc3c(c2)CCC3)o1 | 0 | 0 | 0 | 63 | 99
O=[N+]([O-])c1cc(-c2n[nH]c(-c3ccccc3)n2)cc([N+](=O)[O-])c1 | 0 | 0 | 0 | 0 | 0
O=S(=O)(/N=C(/Nc1ccccn1)c1ccc(Cl)cc1)c1ccc(Cl)cc1 | 0 | 0 | ? | 49 | 0
CCCOC(=O)Nc1nc(-c2ccc(C)cc2)c(C)s1 | - | 0 | 0 | 27 | 65
COc1ccc(C(=S)Nc2ccc(N(C)C)cc2)cc1 | 0 | 0 | 0 | 37 | 78
COc1ccc(-c2ccc3c(c2)S(=O)(=O)c2cccc(C(=O)N4CCN(c5c(Cl)cncc5Cl)CC4)c2C3=O)cc1OC | - | 0 | - | - | -
CC(=O)c1cc(O)c2ccccc2c1O | 0 | 0 | 0 | 31 | 66
Cc1nc(C)n(CC(=O)N2CCCC(C(=O)c3cccc4ccccc34)C2)n1 (configuration not stated) | 0 | 0 | 0 | 14 | 0
COc1cccc(CN(C(=O)c2oc3cc(C)ccc3c2C)C2CCS(=O)(=O)C2)c1 (configuration not stated) | - | - | 0 | - | -
COc1ccc(/C=N/Nc2nc3ccccc3c(=O)n2-c2ccccc2)cc1OC | ? | 0 | 0 | 21 | 0
Cc1nnc(SCCOc2ccccc2)s1 | 0 | 0 | 0 | 26 | 0
Oc1nc(Nc2ccccc2)sc1/C=C1\C=Nc2ccccc21 | 0 | 0 | 0 | 48.6 | 63.7
CSCCC(NC(=O)c1ccccc1Br)C(=O)NCC(c1ccco1)N1CCCCC1 (configuration not stated) | - | 0 | 0 | - | -
CSc1ccc(/C=N/NC(=O)c2ccc(C)c(C)c2)cc1 | ? | 0 | 0 | 44 | 52
CCN(C(=O)c1cc2c(=O)oc3ccccc3c2s1)c1ccc(C)c(C)c1 | - | - | 0 | - | -
CCOC(=O)CC(=O)CSc1nnc2c(n1)[nH]c1ccccc12 | 0 | 0 | 0 | 20 | 0
CSc1nnc(-c2ccc(NC(N)=S)cc2)o1 | 0 | 0 | 0 | 14 | 0
SMILES | NS1 function inh | AmpC no deterg | AmpC inh detg | CHX counter | Shiga inhibitor
Cc1cc(C)cc(NC(=O)Nc2cnccn2)c1 | 0 | 0 | 0 | 0 | 0
CSc1nc(N)nc(SCC(=O)Nc2cccc(F)c2)c1C#N | 0 | 0 | ? | 0 | 77.0
CCOc1ccc(C(=O)N(CC)CC(=O)Nc2ccc3c(c2)OCCO3)cc1 | - | 0 | 0 | - | -
CS(=O)(=O)c1ccc2nc(NC(=O)c3cc4ccccc4o3)sc2c1 | 0 | 0 | 0 | 0 | 0
c1cncc(-c2nc3ccccc3[nH]2)c1 | 0 | 0 | 0 | 37! | 71!
CC(=O)c1ccccc1C(=O)N1CCCC(C(=O)c2ccc(C(F)(F)F)cc2)C1 (configuration not stated) | 0 | 0 | 0 | 54 | 70
CS(=O)(=O)c1ccc2nc(NC(=O)c3ccco3)sc2c1 | 0 | 0 | 0 | 36 | 40
COC(=O)c1ccc(N2C(=O)CC(SCCN)C2=O)cc1 (configuration not stated) | 0 | 0 | ? | 42.4 | 53.7
Cc1ccc(NC(=O)c2ccncc2)cc1S(=O)(=O)N(C)C | 0 | 0 | 0 | 0 | 0
Cc1cccc(C)c1NC(=O)CNC(=O)c1ccc2ccccc2n1 | - | 0 | 0 | - | -
CCOC(=O)/C(=N/Nc1ccc(C)cc1)S(=O)(=O)c1ccc(Cl)cc1 | 0 | 0 | 0 | 22.8 | 0
C/C(=N\NC(=O)c1ccncc1)c1ccc2ccccc2c1O | 0 | - | - | - | -
COc1cc(-c2oc3cc(O)cc(O)c3c(=O)c2OC[C@@H]2OC(O[C@@H]3O[C@@H](C)[C@H](O)[C@@H](O)[C@H]3O)[C@@H](O)[C@H](O)[C@@H]2O)ccc1O (some centres not stated) | - | - | - | 0 | 0
Cc1nn(-c2ccccc2)c(N)c1N=Nc1cccnc1 | - | 0 | ? | 41 | 61
CC1C(O)=C(c2nc3ccccc3[nH]2)C(=N)N1c1ccccc1 (configuration not stated) | 0 | 0 | 0 | 24.2 | 128.1
